PubChem BioAssay
Activity calls are given as the source filed them.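 How the source made its calls, unless noted: active means inhibition above 20% together with a positive visual image hit; inconclusive means visual image hit but inhibition not above 20%; inactive means no visual image hit.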

What was measured:
[1] = inhibitors of TNFa-induced NFkB p65 translocation, primary screen, imaging, HUVEC, MLSMR starter and 10KST1 sets (AID 438); settings: HUVEC TNFa-induced p65 nuclear translocation; cell count: measured here: nuclei count (cytotoxicity indicator), at 2.08 µM; inhibition: at 2 µM, stronger effect = higher value, 0% TNFa-plus-vehicle, 100% no-TNFa wells;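 further: compound added about 3h40 before a 20 min TNFalpha stimulation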;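 on inhibition: signal is the nuclear over cytoplasmic p65 intensity ratio per well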
[2] = inhibitors of mutant huntingtin aggregation, primary screen, imaging, exon1htt(103Q)mCFP cells, high-content imaging (AID 483;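 active means visual image review flags a hit and inhibition of aggregation exceeds 20%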;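 further: compound exposure lasted 3 days before fixation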;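 on nuclei count: percent of the per-plate median nuclei count of sample wells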); settings: exon1htt(103Q)mCFP cell line, aggregate imaging, at 2 µM; inhibition of aggregation: stronger effect = higher value; nuclei count: measured here: cell count, toxicity
[3] = inhibitors of E-selectin induction by TNFa, primary screen, imaging, HUVEC, immunofluorescence, MLSMR starter and 10KST1 sets (AID 487;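 active means visually confirmed hit in the image check and inhibition above 20%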;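 on inhibition: signal is fraction of cell area covered by stained E-selectin grains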;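 on nuclei count: 100% = median nuclei count of all wells on the same plate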); settings: HUVEC TNFalpha-induced E-selectin immunofluorescence imaging, at 2 µM; inhibition: stronger effect = higher value; nuclei count: measured here: cell number, toxicity
[4] = target: Voltage-gated potassium channel subunit beta-2 (Rattus norvegicus) (UniProt P62483); assay: KvBeta enzyme negative modulators, primary screen, biochemical, NADPH fluorescence (AID 622;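 active means fluorescence slope higher than the sample average by over 3 SD, cut at about -0.22 in these data, passing the limit was not always enough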;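 further: slope of raw intensity against log time taken from 70 to 1610 s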); settings: recombinant KvBeta, 4-cyanobenzaldehyde reduction, at 10 µM, stronger effect = higher value
[5] = target: Voltage-gated potassium channel subunit beta-2 (Rattus norvegicus) (UniProt P62483); assay: KvBeta positive modulators, primary screen, biochemical, NADPH fluorescence (AID 623;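 active means NADPH fluorescence slope more negative than the mean of all samples by about 3 SD, 99.7% confidence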;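 further: fluorescence intensity change per second fitted from 20 to 320 s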); settings: Recombinant KvBeta, NADPH fluorescence decrease slope, 10 min; at 10 µM; stronger effect = lower value
[6] = target: Alpha-2C adrenergic receptor (Homo sapiens) (UniProt P18825); assay: modulators of alpha2C/GIRK thallium flux, primary screen, cell-based, HEK293 alpha2C/GIRK1/2 (AID 624;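 active means fluorescence slope after compound addition differing from the mean of all screened samples at 99.7% confidence, in either direction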;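 further: slope of fluorescence ratio to pre-addition baseline per second over 15 to 24 s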); settings: thallium flux BTC fluorescence, at 10 µM, actives lie on both sides
[7] = inhibitors of Sendai virus-induced IRF3 signaling, primary screen, TLR/RLR signaling modifier project, cell-based, Sendai virus stimulus, luciferase, 10K MLSCN set (AID 602276;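 active means inhibition at or above 50% at 10 µM; inactive means inhibition below 50%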;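 further: firefly luciferase from ISG56 promoter only with Renilla not read in this screen; 0% = Sendai virus plus DMSO and 100% = medium plus DMSO without virus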); settings: HEK293 RL24 IRF3 luciferase reporter, at 10 µM, stronger effect = higher value
[8] = inhibitors of poly I:C-induced TLR3 signaling, primary screen, cell-based, poly I:C stimulus, luciferase, 10K MLSCN set (AID 602277;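 active means inhibition of the reporter signal at or above 50%; inactive means inhibition below 50%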); settings: HEK293-TLR3 RL24 IRF3 luciferase reporter, at 10 µM, stronger effect = higher value

Chain of Voltage-gated potassium channel subunit beta-2 (Rattus norvegicus) (P62483 whole entry, looked up): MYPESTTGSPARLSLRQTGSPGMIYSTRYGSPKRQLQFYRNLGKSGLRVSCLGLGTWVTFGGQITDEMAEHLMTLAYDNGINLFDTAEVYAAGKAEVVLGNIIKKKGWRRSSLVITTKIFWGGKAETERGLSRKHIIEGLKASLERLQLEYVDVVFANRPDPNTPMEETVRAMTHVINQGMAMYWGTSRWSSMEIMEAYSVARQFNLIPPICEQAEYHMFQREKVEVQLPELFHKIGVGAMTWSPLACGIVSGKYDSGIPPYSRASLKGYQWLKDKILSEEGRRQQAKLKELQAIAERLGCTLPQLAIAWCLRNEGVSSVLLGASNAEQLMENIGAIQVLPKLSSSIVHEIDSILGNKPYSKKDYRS
Chain of Alpha-2C adrenergic receptor (Homo sapiens) (P18825 whole entry, looked up): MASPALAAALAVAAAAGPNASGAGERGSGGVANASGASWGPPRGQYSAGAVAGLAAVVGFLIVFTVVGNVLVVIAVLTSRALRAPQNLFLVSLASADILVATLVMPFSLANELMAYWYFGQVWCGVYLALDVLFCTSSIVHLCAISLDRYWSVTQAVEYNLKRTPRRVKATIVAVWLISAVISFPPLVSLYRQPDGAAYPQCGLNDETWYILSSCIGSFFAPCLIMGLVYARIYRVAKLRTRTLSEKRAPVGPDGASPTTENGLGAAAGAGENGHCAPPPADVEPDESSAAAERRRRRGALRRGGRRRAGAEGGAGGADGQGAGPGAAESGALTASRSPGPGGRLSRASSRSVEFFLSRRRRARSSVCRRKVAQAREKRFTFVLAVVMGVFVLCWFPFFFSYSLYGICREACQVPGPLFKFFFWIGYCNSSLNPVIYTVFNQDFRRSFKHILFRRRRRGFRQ

| SMILES | cell count [1] | inhibition [1] | inhibition of aggregation [2] | nuclei count [2] [%] | inhibition [3] | nuclei count [3] [%] | fluorescence slope [4] | NADPH fluorescence slope [5] | slope [6] | inhibition [7] | inhibition [8] |
| --- | --- | --- | --- | --- | --- | --- | --- | --- | --- | --- | --- |
| CCn1cc(C(=O)N=c2sc3ccccc3n2C)c(=O)c2ccc(C)nc21 | 450 | 3.7% (inactive) | -5.2% (inactive) | 107 | -27.5% (inactive) | 97.3 | -0.361 (inactive) | -6.4e-05 (inactive) | 0.00595 (inactive) | 6.49% (inactive) | 23% (inactive) |
| O=C(CCSc1nc(-c2ccco2)cc(C(F)(F)F)n1)NCCc1ccccc1 | 491 | -8.3% (inactive) | -16.1% (inactive) | 106 | 23.2% (inactive) | 104 | -0.387 (inactive) | -3.6e-05 (inactive) | 0.00564 (inactive) | -7.29% (inactive) | -52.7% (inactive) |
| COc1ccc(S(=O)(=O)Nc2ccc(F)c(F)c2)cc1Cl | 723 | 8.5% (inactive) | 5.1% (inactive) | 102 | -8.3% (inactive) | 98.5 | -0.496 (inactive) | -1.9e-05 (inactive) | 0.0057 (inactive) | 8.01% (inactive) | 31.5% (inactive) |
| COc1ccccc1NC(=O)C1=C(C)Nc2nnnn2C1c1ccccc1OC (centres undefined) | 453 | -0.5% (inactive) | -7.9% (inactive) | 90.1 | 8.8% (inactive) | 82.2 | -0.415 (inactive) | 7.3e-06 (inactive) | 0.00379 (inactive) | 10.5% (inactive) | 33.5% (inactive) |
| Cc1ccc(N=Cc2ccc(O)cc2O)cc1F | 334 | -13.8% (inactive) | 0.1% (inactive) | 113 | -98.5% (inactive) | 107 | -0.395 (inactive) | -0.000134 (inactive) | 0.00518 (inactive) | 13% (inactive) | 23.4% (inactive) |
| CCOC(=O)Cn1nc(-c2ccc(Cl)cc2)cc1N | 285 | 15.6% (inactive) | -12% (inactive) | 99.9 | -2.9% (inactive) | 111 | -0.501 (inactive) | -8.2e-05 (inactive) | 0.00497 (inactive) | -5.22% (inactive) | -25.8% (inactive) |
| CCOc1ccc(OCCCCN(C)C)cc1 | 386 | 1.8% (inactive) | 5.3% (inactive) | 110 | -111% (inactive) | 104 | -0.299 (inactive) | -6.7e-06 (inactive) | 0.00564 (inactive) | 8.3% (inactive) | 27.7% (inactive) |
| Cn1c(=O)c(C(=O)Nc2cccnc2)c(O)c2ccccc21 | 632 | 5.5% (inactive) | 0.5% (inactive) | 128 | -74% (inactive) | 112 | -0.479 (inactive) | -4.8e-05 (inactive) | 0.0062 (inactive) | -29.2% (inactive) | -42.3% (inactive) |
| COc1ccc(-n2c(=O)c3c4c(sc3n3cnnc23)CC(C)CC4)cc1 (centres undefined) | 370 | 0.2% (inactive) | -5.1% (inactive) | 80.3 | -108% (inactive) | 116 | -0.46 (inactive) | -4.9e-05 (inactive) | 0.00768 (inactive) | 23.9% (inactive) | 2.31% (inactive) |
| Cc1ccccc1Nc1nc(N)nc(CSCc2c(C)noc2C)n1 | 347 | -15.8% (inactive) | -2.4% (inactive) | 93.8 | -16.2% (inactive) | 117 | -0.361 (inactive) | -5.1e-05 (inactive) | 0.00597 (inactive) | -21.3% (inactive) | -33.2% (inactive) |
| Nc1nnc(SCc2cc3c(cc2Cl)OCO3)s1 | 379 | 7.6% (inactive) | -3.1% (inactive) | 110 | -30.6% (inactive) | 111 | -0.477 (inactive) | -6.6e-05 (inactive) | 0.00689 (inactive) | 0.13% (inactive) | 9.87% (inactive) |
| COc1ccc(NC(=O)c2cc(C3CC3)on2)c(OC)c1 | 603 | -2.9% (inactive) | -2.2% (inactive) | 116 | -29.1% (inactive) | 107 | -0.587 (inactive) | -4.2e-05 (inactive) | 0.00532 (inactive) | -6.03% (inactive) | 2.94% (inactive) |
| CCOc1ccc2nc(NC(=O)CSc3nc4ccccc4c(=O)n3Cc3ccco3)sc2c1 | 654 | -6.1% (inactive) | -5.6% (inactive) | 115 | -65.7% (inactive) | 132 | -0.413 (inactive) | 9.6e-06 (inactive) | 0.00934 (active) | 15.6% (inactive) | 10% (inactive) |
| CC1CCCCC1NC(=O)C1CCN(C(=O)NC2CCCCC2)CC1 (centres undefined) | 172 | -4.9% (inactive) | 20.6% (inactive) | 71.9 | 2.1% (inactive) | 79.8 | -0.448 (inactive) | -4.6e-05 (inactive) | 0.00366 (inactive) | 13.5% (inactive) | 28.2% (inactive) |
